In PubChem BioAssay (NCATS):
Results filed as inconclusive are left out. The source made the active and inactive calls. Calls follow the shape of the dose curve; as a rule, active = well fitted curve in the direction sought with a large enough effect; inconclusive = small, poorly fitted or top-dose-only effect, or another doubt; inactive = no such curve, though single readings can be large; an effect the other way counts as inactive or inconclusive.

Tests used:
[1] = biological target: Arylsulfatase A (Homo sapiens) (UniProt P15289); experiment: qHTS screen for enhancers of Arylsulfatase A (ASA1): LOPAC Validation Assay (AID 720538)
Arylsulfatase A (Homo sapiens), sequence (P15289 whole entry, looked up): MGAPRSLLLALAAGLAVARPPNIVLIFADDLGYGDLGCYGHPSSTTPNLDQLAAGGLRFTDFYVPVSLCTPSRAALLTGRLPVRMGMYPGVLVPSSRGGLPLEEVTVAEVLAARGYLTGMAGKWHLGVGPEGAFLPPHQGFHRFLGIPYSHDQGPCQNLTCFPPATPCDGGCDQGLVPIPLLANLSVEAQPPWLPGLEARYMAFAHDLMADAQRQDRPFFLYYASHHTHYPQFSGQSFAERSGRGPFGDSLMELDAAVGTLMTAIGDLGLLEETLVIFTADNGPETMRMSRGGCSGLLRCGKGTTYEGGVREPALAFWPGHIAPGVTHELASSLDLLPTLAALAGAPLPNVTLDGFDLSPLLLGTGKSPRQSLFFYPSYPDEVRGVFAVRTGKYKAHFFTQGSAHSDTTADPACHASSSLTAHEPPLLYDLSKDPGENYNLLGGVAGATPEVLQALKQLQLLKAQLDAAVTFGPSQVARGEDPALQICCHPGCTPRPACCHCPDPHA
Outline: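 SV40-transformed skin fibroblasts from an MLD patient (ASA-I179S) were treated with compounds for 48h at 37 degree C, then lysed with 0.5mM pNCS final substrate for 14h at room temperature; NaOH stop, fluorescence read (Ex=525 nm; Em=598 nm).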

[2] = qHTS for Activators of Parkin Expression: LOPAC Validation Assay (NLuc Reporter) (AID 720572)
Outline: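 Parkin promoter-driven FLuc/NLuc neuronal reporter cells; 24 h plating, 7-pt dose response, 24 h at 37 C/5% CO2; FLuc then NanoLuc reagent, 10 min each, luminescence; DMSO/positive control normalized.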

[3] = biological target: T1, Hexokinase-4 (Homo sapiens) + Glucokinase regulatory protein (Homo sapiens) (UniProt P35557+Q14397); experiment: qHTS assay for inhibitors of recombinant human GCK-GKRP interaction: Diaphorase-coupled assay (AID 743205)
T1 sequence (P35557 whole entry, looked up): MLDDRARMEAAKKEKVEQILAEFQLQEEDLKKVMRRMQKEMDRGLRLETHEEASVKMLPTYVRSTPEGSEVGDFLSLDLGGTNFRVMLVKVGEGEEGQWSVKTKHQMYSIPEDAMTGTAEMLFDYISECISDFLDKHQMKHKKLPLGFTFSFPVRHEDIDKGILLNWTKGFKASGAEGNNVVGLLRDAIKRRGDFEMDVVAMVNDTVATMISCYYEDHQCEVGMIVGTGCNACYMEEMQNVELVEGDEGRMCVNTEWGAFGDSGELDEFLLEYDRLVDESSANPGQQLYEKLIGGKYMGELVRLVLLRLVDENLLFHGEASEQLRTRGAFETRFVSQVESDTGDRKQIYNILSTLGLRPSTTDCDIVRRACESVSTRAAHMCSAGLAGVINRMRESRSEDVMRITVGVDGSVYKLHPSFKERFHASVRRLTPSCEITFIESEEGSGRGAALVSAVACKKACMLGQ
T1 sequence (Q14397 whole entry, looked up): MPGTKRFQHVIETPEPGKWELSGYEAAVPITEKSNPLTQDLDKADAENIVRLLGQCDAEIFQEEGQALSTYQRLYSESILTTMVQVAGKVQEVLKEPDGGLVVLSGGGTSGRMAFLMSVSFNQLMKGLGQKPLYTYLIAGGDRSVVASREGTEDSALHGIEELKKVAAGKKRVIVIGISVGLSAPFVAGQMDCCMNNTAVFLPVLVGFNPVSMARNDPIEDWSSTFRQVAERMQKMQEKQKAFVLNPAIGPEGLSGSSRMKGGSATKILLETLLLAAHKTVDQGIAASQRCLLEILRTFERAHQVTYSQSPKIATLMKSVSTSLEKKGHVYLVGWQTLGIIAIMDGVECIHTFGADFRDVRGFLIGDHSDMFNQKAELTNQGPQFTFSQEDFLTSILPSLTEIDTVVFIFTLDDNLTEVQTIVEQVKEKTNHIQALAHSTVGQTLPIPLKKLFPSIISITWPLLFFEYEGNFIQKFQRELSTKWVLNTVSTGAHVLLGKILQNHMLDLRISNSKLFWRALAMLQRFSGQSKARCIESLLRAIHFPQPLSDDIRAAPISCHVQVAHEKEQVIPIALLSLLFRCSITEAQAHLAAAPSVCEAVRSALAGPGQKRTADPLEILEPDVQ
Outline: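 GST-GCK (10 nM) with FLAG-GKRP (10 nM), 5 mM glucose and 0.4 mM ATP in pH 7.6 Hepes; compounds preincubated 20 min with substrate. G6PDH/diaphorase coupling converts resazurin to resorufin, read kinetically (ex 525/em 590 nm) for 30 min.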

[4] = biological target: T1, Hexokinase-4 (Homo sapiens) + Glucokinase regulatory protein (Homo sapiens); experiment: qHTS assay for inhibitors of recombinant human GCK-GKRP interaction: ADP-Glo assay (AID 743206)
Outline: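 GST-GCK and FLAG-GKRP (15 nM each in the dispensed mix, with 2 uM S6P) react with 0.4 mM ATP and 5 mM glucose (final) in Hepes pH 7.6 for 60 min at room temperature. ADP is measured by ADP-Glo luminescence.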

[5] = biological target: T1, Hexokinase-4 (Homo sapiens) + Glucokinase regulatory protein (Homo sapiens); experiment: qHTS assay for inhibitors of recombinant human GCK-GKRP interaction: HTRF assay (AID 743207)
Outline: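 GST-GCK and FLAG-GKRP (5 nM each) were combined with 2 uM S6P in pH 7.1 Hepes/MgCl2/KCl/DTT buffer, then compound and anti-FLAG XL665/anti-GST K antibodies were added. After 60 min at room temperature, HTRF 665/615 nm emission was read.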

[6] = qHTS for Activators of Parkin Expression: LOPAC Validation Assay (FLuc Reporter) (AID 720573)
Outline: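 Neuronal cell line stably carrying FLuc/NLuc coincidence reporter under Parkin promoter; cells plated 24 h, then compounds added in 7-point dose response for 24 h at 37 C. FLuc luminescence read; normalized to DMSO and positive control (100%).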

[7] = qHTS for compounds that reverse cellular toxicity of Amyloid beta (A-beta) peptide in yeast: LOPAC Validation Assay (AID 720559)
Outline: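 Yeast cells expressing toxic A-beta were combined with pinned compounds in growth medium and incubated 48 hr at 30 C. Growth was read as absorbance at 600 nm and normalized to DMSO and to an equimolar FeCl3/clioquinol positive control.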

Measured: Potency

CN1CCC(c2c[nH]c3ccc(O)cc23)CC1
not listed: [6] | [7]
inactive: all other assays above

N#C/C(=C/c1ccc(O)c(O)c1)C(N)=S
not listed: [7]
inactive: all other assays above

NC(=O)COc1c(F)cc(SCCNS(=O)(=O)c2ccccc2)cc1F
not listed: [6]
inactive: all other assays above

NCCCP(=O)(O)O
not listed: [7]
inactive: all other assays above

Nc1ccc(CCN2CCN(c3cccc(C(F)(F)F)c3)CC2)cc1
not listed: [7]
inactive: all other assays above

NC(CCCCCP(=O)(O)O)C(=O)O (stereo not drawn)
not listed: [7]
inactive: all other assays above

C[N+](C)(C)CC#CCOC(=O)Nc1cccc(Cl)c1
not listed: [7]
inactive: all other assays above

NC(N)=Nc1ccc2[nH]c3c(c2c1)C[C@@]1(O)[C@H]2Cc4ccc(O)c5c4[C@@]1(CCN2CC1CC1)[C@H]3O5
not listed: [7]
inactive: all other assays above

Oc1ccc2c3c1O[C@H]1c4oc5ccccc5c4C[C@@]4(O)C(C2)N(CC2CC2)CCC314 (stereo partly drawn)
not listed: [7]
inactive: all other assays above

C[N+]1(C)CCN(c2ccccc2)CC1
not listed: [7]
inactive: all other assays above

Cc1sc2ccccc2c1CC1=NCCN1
not listed: [7]
inactive: all other assays above

N[C@@H](CCl)C(=O)O
not listed: [7]
inactive: all other assays above

CNc1ccc2oc(C[C@H]3O[C@@]4(CC[C@H]3C)O[C@H]([C@H](C)C(=O)c3ccc[nH]3)[C@H](C)C[C@H]4C)nc2c1C(=O)O
not listed: [7]
inactive: all other assays above

CC(=O)OCC1=C(C(=O)O)N2C(=O)[C@@H](NC(=O)CCC[C@@H](N)C(=O)O)[C@H]2SC1
not listed: [6] | [7]
inactive: all other assays above

C[C@@H]1[C@@H]2Cc3ccc(O)cc3[C@@]1(C)CCN2CC1CC1
not listed: [7]
inactive: all other assays above

CN1CC[C@@]2(C)c3cc(OC(=O)Nc4ccccc4)ccc3N(C)[C@@H]12
not listed: [7]
inactive: all other assays above

COc1ccc2c(c1)C13CCCCC1C(C2)N(C)CC3 (stereo not drawn)
not listed: [6] | [7]
inactive: all other assays above

Cc1c2ccncc2c(C)c2c1[nH]c1ccccc12
not listed: [6] | [7]
inactive: all other assays above

COc1ccc(OC)c(C(O)C(C)N)c1 (stereo not drawn)
not listed: [1]
inactive: all other assays above

O=[N+]([O-])/C=C/c1ccc2c(c1)OCO2
not listed: [1]
inactive: all other assays above

CCCN(CCC)[C@H]1CCc2c(F)ccc(O)c2C1
not listed: [1] | [6]
inactive: all other assays above

O=[N+]([O-])c1ccc2nc(N3CCNCC3)ccc2c1
not listed: [1]
inactive: all other assays above

CC(C)CC(NP(=O)(O)O[C@@H]1O[C@@H](C)[C@H](O)[C@@H](O)[C@H]1O)C(=O)NC(Cc1c[nH]c2ccccc12)C(=O)O (stereo partly drawn)
inactive: [5]

CCCN(CCC)[C@@H]1CCc2cccc(O)c2C1
not listed: [6] | [7]
inactive: all other assays above

C[C@@H]1O[C@@H](O[C@H]2C[C@@H](O)[C@]3(CO)[C@@H]4C(CC[C@]3(O)C2)[C@@]2(O)CC[C@H]([C@@H]3COC(=O)C3)[C@@]2(C)C[C@H]4O)[C@H](O)[C@H](O)[C@H]1O (stereo partly drawn)
not listed: [1] | [7]
inactive: all other assays above

C=CCN1CCc2cccc3c2[C@H]1Cc1ccc(O)c(O)c1-3
not listed: [1] | [7]
inactive: all other assays above
